For 32 compounds, growth results are on record in PubChem BioAssay (NCI).

The panel holds about 83,000 compounds, 20% with a hit somewhere; the sample as a whole holds those more often.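 Cell lines were cultured in 96-well plates, exposed to a single compound concentration, and assessed for percent growth 48 hours later.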 Values without a mark were called inactive. Calls of active or inactive are those of the source. The calls were made as follows: active = growth percent below 10; inactive = the rest.

One experiment has as its system A498 renal. Kind of experiment: NCI-60 one-dose screen, 48 h (100 = growth as untreated, 0 = no growth, -100 = all killed). Particulars: 10 µM unless noted.
As for `CC(C)CCC[C@@H](C)[C@H]1CC[C@H]2[C@@H](Nc3ccc(O)cc3)CCC[C@]12C`, the growth is 67.6%.
Take `O=C(c1ccccc1)c1c(/C=C/c2ccc(Cl)cc2)nc2ccccc2c1/C=C/c1cccs1`: the growth was 77.1%.
On the same count and under the same terms, for `CC(=O)n1c(-c2ccc(Cl)cc2)nc2c(c1=O)C(c1ccc(Cl)cc1)c1sc3c(Cl)cccc3c1O2` (stereo not given) the value was 3.79% (active).
Regarding `CN1CCN(CCCOc2ccc3nc(Nc4ccc(F)c(F)c4)ccc3c2)CC1`, the growth is 33.4%.
Still for that read-out and setting: with `CS(=O)c1cccc(-c2ccc3nc(N)n(-c4ccc(C(F)(F)F)cc4)c(=O)c3c2)c1` (stereo not given) the figure was 107%.
On to `COc1ccc2[nH]c(O)c(/C=c3/cc4c(c(-c5ccc(F)c(OC)c5)n3)=Nc3ccccc3-4)c2c1`, for which the growth was 69.6%.
Same read-out and setting: with `CC(=O)C(C)Cc1cc2c(cc1C)C(C)(C)CCC2(C)C` (stereo not given) the figure was 108%; with `COc1cc(/C=C2\C(=O)ON=C2C)cc(OC)c1OC`, 65%.
The same measure, in the same setting: with `CCCCn1c(=O)c2c(nc3n2CCCN3CCc2ccc(OCC(=O)NCCN(CC)CC)cc2)n(CCCC)c1=O` the figure was 1.86% (active); with `COc1cc2c(cc1-c1c(C)noc1C)ncc1nc(C3CCC(F)(F)CC3)n(C3CCC(OC(F)F)CC3)c12` (stereo not given), 61.2%; with `CCN(CCNc1ccc(C)c2sc3ccccc3c(=O)c12)CC(C)(C)O`, 81%.
The same measure, in the same setting: for `CCCCCCCCCCCCCCCCCCOc1ccccc1CC(=O)OCCC[N+](C)(C)C` the value was 98.5%.
On to `COc1ccc(C(=NN=C(N)N)c2ccc(OC)cc2)cc1`, for which the growth was 66.7%.
For `Cc1c(C(=O)N[C@@H](Cc2ccccc2)C(=O)C(=O)NCCc2ccccc2)[nH]c2ccccc2c1=O`, the growth is 86.5%.
The same measure, in the same setting: with `CC1(c2ccccc2)NC(=O)N(NC(=O)CSc2nc(-c3cccs3)nc3ccccc23)C1=O` (stereo not given) the figure was 71.4%; with `CCN(CC)Cc1cccc(C(=O)OC)c1`, 115%.
On to `CCCCc1ccc(Nc2ccc(Nc3ccc(CCCC)cc3S(=O)(=O)O)c3c2C(=O)c2ccccc2C3=O)c(S(=O)(=O)O)c1`, for which the growth was 119%.
The same measure, in the same setting: for `O=C(Nc1ccc(Cl)cc1)Nc1ccc(Cl)c(C(F)(F)F)c1` the value was -7.36% (active); for `COc1cc(/C=N/Nc2ncc(-c3cc4cc5c(cc4o3)OCO5)s2)cc(OC)c1OC`, 75.6%.
Still for that read-out and setting: for `COc1ccc(-c2nc3c(N)c(CO)c(C)nc3o2)cc1` the value was -10.8% (active).
On to `c1ccc(Nc2nc(-c3ccccn3)cs2)nc1`, for which the growth was 28.3%.
For `Cc1ccc(S(=O)(=O)Oc2cc(OS(=O)(=O)c3ccc(C)cc3)cc(OS(=O)(=O)c3ccc(C)cc3)c2)cc1`, the growth is 96.9%.
With `COc1ccc(NC(=O)c2nc(-c3cc(OC)c(OC)c(OC)c3)n(-c3cccc4ccccc34)n2)cc1OC`, the growth was 42.6%.
In the case of `COc1ccc(C2C(c3nn[nH]n3)=C(N)Oc3c2ccc2ccccc32)cc1` (stereo not given), the growth was 26.5%.

The next experiment has as its system CCRF-CEM leukemia. Described as above. Conditions: 10 µM unless noted.
Consider `Cc1ccc(/C=C/c2c(C(=O)/C=C/c3ccc(Cl)cc3)c(C)nc3ccccc23)cc1`, for which the growth was 4.53% (active).
Consider `c1ccc(-c2nc([P+](c3ccccc3)(c3ccccc3)c3ccccc3)c(N3CCOCC3)o2)cc1`, for which the growth was 13.4%.
On the same count and under the same terms, for `COc1ccc(C2c3ccc4ccccc4c3Oc3nc(C)[nH]c(=O)c32)cc1` (stereo not given) the value was 106%; for `O=C1/C(=C\c2c[nH]c3ccccc23)c2ccccc2N1c1c(Cl)cccc1Cl`, 11.6%; for `Cc1cc(/C=C\c2ccc3ccccc3[n+]2C)c(O)c2ncccc12`, 25.6%.
Still for that read-out and setting: with `O=C1N=c2cc3c(cc2=C/C1=C/c1sc(=S)n(CCc2ccc(O)cc2)c1O)OCCO3` the figure was 40.9%; with `N#Cc1nc(C#N)c(Sc2ccccc2)c(Sc2ccccc2)c1Sc1ccccc1`, -7.95% (active).
Same read-out and setting: with `Cc1cc(NCCCCNc2ccnc3cc(Cl)ccc23)nc(Nc2ccc(C(=O)N3CCCC3)cc2)n1` the figure was 2.01% (active); with `CC(C)CCC[C@@H](C)[C@H]1CC[C@H]2[C@@H](Nc3ccc(O)cc3)CCC[C@]12C`, 32.2%; with `O=C(c1ccccc1)c1c(/C=C/c2ccc(Cl)cc2)nc2ccccc2c1/C=C/c1cccs1`, 96.4%.
Regarding `CC(=O)n1c(-c2ccc(Cl)cc2)nc2c(c1=O)C(c1ccc(Cl)cc1)c1sc3c(Cl)cccc3c1O2` (stereo not given), the growth is -4.47% (active).
Still for that read-out and setting: with `CN1CCN(CCCOc2ccc3nc(Nc4ccc(F)c(F)c4)ccc3c2)CC1` the figure was 17.2%; with `CS(=O)c1cccc(-c2ccc3nc(N)n(-c4ccc(C(F)(F)F)cc4)c(=O)c3c2)c1` (stereo not given), 99.7%.
On the same count and under the same terms, for `CC(=O)C(C)Cc1cc2c(cc1C)C(C)(C)CCC2(C)C` (stereo not given) the value was 121%.
On to `COc1cc(/C=C2\C(=O)ON=C2C)cc(OC)c1OC`, for which the growth was 92.8%.
The same measure, in the same setting: with `CCCCn1c(=O)c2c(nc3n2CCCN3CCc2ccc(OCC(=O)NCCN(CC)CC)cc2)n(CCCC)c1=O` the figure was 24.6%; with `CCN(CCNc1ccc(C)c2sc3ccccc3c(=O)c12)CC(C)(C)O`, 39.9%; with `CCCCCCCCCCCCCCCCCCOc1ccccc1CC(=O)OCCC[N+](C)(C)C`, 25.7%.
`COc1ccc(C(=NN=C(N)N)c2ccc(OC)cc2)cc1`: the growth was 60%.
Same read-out and setting: for `Cc1c(C(=O)N[C@@H](Cc2ccccc2)C(=O)C(=O)NCCc2ccccc2)[nH]c2ccccc2c1=O` the value was 104%; for `CCN(CC)Cc1cccc(C(=O)OC)c1`, 76.3%; for `CCCCc1ccc(Nc2ccc(Nc3ccc(CCCC)cc3S(=O)(=O)O)c3c2C(=O)c2ccccc2C3=O)c(S(=O)(=O)O)c1`, 80.9%.
Same read-out and setting: with `O=C(Nc1ccc(Cl)cc1)Nc1ccc(Cl)c(C(F)(F)F)c1` the figure was -27.6% (active); with `COc1cc(/C=N/Nc2ncc(-c3cc4cc5c(cc4o3)OCO5)s2)cc(OC)c1OC`, 26%.
The same measure, in the same setting: for `Cc1ccc(S(=O)(=O)Oc2cc(OS(=O)(=O)c3ccc(C)cc3)cc(OS(=O)(=O)c3ccc(C)cc3)c2)cc1` the value was 95.7%; for `COc1ccc(C2C(c3nn[nH]n3)=C(N)Oc3c2ccc2ccccc32)cc1` (stereo not given), 75.3%.
